Source: PubChem BioAssay
HCV inh: inhibitors of hepatitis C virus infection; Huh7.5.1 HCVcc-Cre infection, luciferase reporter, 44 h; Potency, µM (series often up to 41.8 µM), for inactives: top-dose activity change, negative = inhibition, usual class: inhibitors; hit rate 3.4% among 340,000; active means well fitted inhibition curve with a large enough effect; inconclusive means small, poorly fitted or top-dose-only effect, or another doubt; inactive means no such curve, though single readings can be large or run the other way
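Cells (1,000/well) were plated 4 h before compound, then infected with HCVcc-Cre virus (~0.5 moi). After 44 h further culture, infection was read as luciferase luminescence following a 15 min substrate incubation at room temperature.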
LASV entry inh: Lassa virus entry inhibition | Lassa virus pseudotype entry inhibition, cell reporter | Potency, µM (doses to about 37.9 µM), without a hit: at the highest dose activity change, negative = inhibition, actives largely listed as inhibitors | hit rate 1.2% among 300,000; calls by dose curve; tested in HEK293 cells; further: nearly all actives have a fitted effect of over 50% in size
FMDV inh: blocks foot and mouth disease virus; FMDV antiviral cell-based qHTS; Potency, µM (titrated, usually from 57.9 µM), for inactives: at the highest dose activity change, negative = inhibition, hits mostly inhibitors; hit rate 1.2% among 410,000; AID 1159524; calls by dose curve; tested in HEK293T cells; further: read-out not given here; nearly all actives have a fitted effect of over 45% in size
Marburg entry inh: inhibitors of Marburg virus binding or cell entry | Marburg virus pseudotyped entry inhibition, cell reporter | hit rate 1.8% among 300,000 | AID 540276 | Potency, µM (series often up to 37.8 µM), for inactives: at the highest dose activity change, negative = inhibition, usual class: inhibitors; calls by dose curve; tested in HEK293 cells
Vaccinia mCherry: inhibitors of vaccinia virus infection (mCherry reporter signal); AID 720579; hit rate 0.63% among 310,000; Potency, µM (titrated, usually from 36.5 µM), for the others: at the top dose activity change, negative = inhibition, hits mostly inhibitors; Vaccinia virus mCherry reporter infection, fluorescence; calls by dose curve; tested in A549 cells; further: nearly all actives have a fitted effect of over 35% in size
Vaccinia Venus: inhibitors of vaccinia virus (Venus reporter). Vaccinia virus Venus reporter expression, fluorescence. Potency, µM (top dose mostly 36.5 µM), for inactives: at the highest dose activity change, negative = inhibition, most hits filed as inhibitors. hit rate 0.46% among 330,000; calls by dose curve; tested in A549 cells; further: nearly all actives have a fitted effect of over 30% in size
Active calls of the source: *; [ ] = another dose, or the depositor's remark. Most compounds without a hit are left out; they make up all but 5.3% or so of the library. On the % scale 0 is the no-effect control and ±100 the full control effect; potency means the concentration at half of the fitted maximal effect.

Screening COCCn1c(N)c(C(=O)NCC2CCCO2)c2nc3ccccc3nc21 (centres undefined) returned HCV inh -17.6%, LASV entry inh 0.0%, FMDV inh -27.1%, Marburg entry inh inconclusive, Vaccinia mCherry -1.4% and Vaccinia Venus -14.0%.
`O=C(Nc1sc2c(c1C(=O)O)CCCC2)c1ccc(F)cc1` gave HCV inh 4.0%, LASV entry inh inconclusive, FMDV inh 17.2%, Marburg entry inh 2.51µM*, Vaccinia mCherry -0.7% and Vaccinia Venus -15.7%.
COc1ccc(C2CC(=O)c3cnc(N4CCN(Cc5ccccc5)CC4)nc3C2)cc1 (centres undefined) was read as HCV inh inconclusive, LASV entry inh inconclusive, FMDV inh 22.4µM*, Marburg entry inh inconclusive, Vaccinia mCherry -26.1% and Vaccinia Venus -22.1%.
COc1ccc(/C=N/Nc2ncnc(Cl)c2N)cc1OC was read as HCV inh 26.1%, LASV entry inh 5.9%, FMDV inh -11.9%, Marburg entry inh 0.0%, Vaccinia mCherry inactive and Vaccinia Venus -6.5%.
CCOc1ccc(N(C)C(=O)c2oc(=O)c3ccccc3c2-c2ccccc2)cc1 was read as LASV entry inh -15.5%[46.1 µM], FMDV inh inconclusive, Marburg entry inh -19.6%[46.1 µM], Vaccinia mCherry -20.6% and Vaccinia Venus -13.6%.
`O=C(COC(=O)c1c2c(nc3ccccc13)CCCC2)c1cccs1` gave HCV inh inconclusive, LASV entry inh -14.0%, FMDV inh inconclusive, Marburg entry inh 7.1%, Vaccinia mCherry -21.7% and Vaccinia Venus -13.6%.
Cn1c(SCc2ccccc2)nc2ccsc2c1=O was read as HCV inh 10µM*, LASV entry inh inconclusive, FMDV inh -29.9%, Marburg entry inh inconclusive, Vaccinia mCherry inactive and Vaccinia Venus -10.2%.
COc1ccc(/C=C2\C=Cc3ccccc32)cc1OC was read as Vaccinia mCherry 3.3% and Vaccinia Venus -11.8%.
COc1ccc(-c2[nH]c(-c3ccc(Cl)cc3)nc2SCC(=O)Nc2nccs2)cc1 was read as HCV inh inconclusive, LASV entry inh 5.1%, FMDV inh -28.9%, Marburg entry inh 12.9%, Vaccinia mCherry 0.7% and Vaccinia Venus -22.1%.
`Cc1ccc(C2CC(=O)c3cnc(N4CCN(c5ccccc5)CC4)nc3C2)cc1` (centres undefined) gave HCV inh -5.0%, LASV entry inh -13.0%, FMDV inh -2.7% and Marburg entry inh 4.7%.
Screening O=C(Cc1coc2cc3c(cc12)CCC3)OCC(=O)N1CCCC1=O returned HCV inh 6.0%, LASV entry inh inconclusive, FMDV inh 14.1µM*, Marburg entry inh inconclusive, Vaccinia mCherry inactive and Vaccinia Venus -10.9%.
For O=C(CSC1=NC2(CCCCC2)N=C1c1ccccc1)Nc1ccc2c(c1)OCCO2 the results were HCV inh 11.2µM*, LASV entry inh 4.0%, FMDV inh 0.0% and Marburg entry inh -1.9%.
For O=C(Nc1sc2c(c1C(=O)O)CCCCC2)c1cccs1 the results were HCV inh -8.2%, FMDV inh 0.0%, Vaccinia mCherry -5.6% and Vaccinia Venus inconclusive.
`CCOc1ccc(-c2cc3c(=O)n(CC(=O)Nc4cc(F)ccc4C)ccn3n2)cc1` gave LASV entry inh inconclusive, FMDV inh 27.6%, Vaccinia mCherry -27.7% and Vaccinia Venus inconclusive.
O=C(O)c1cc(N(Cc2ccccc2O)Cc2cc(O)ccc2O)ccc1O was read as FMDV inh -21.5%, Vaccinia mCherry inactive and Vaccinia Venus -15.5%.
`COCCn1c(=O)c(-c2ccc(OC)cc2)nc2cnc(OCc3ccccc3)nc21` gave FMDV inh -11.4%.
Screening CC1(C)Cc2c(sc3[nH]c(=S)n(Cc4ccccc4)c(=O)c23)CO1 returned HCV inh -20.0%, LASV entry inh 6.51µM*, Marburg entry inh inconclusive, Vaccinia mCherry -3.2% and Vaccinia Venus -14.4%.
For CC1=C(C(N)=O)C(c2ccc(F)cc2)n2nc(-c3ccc(N(C)C)cc3)nc2N1 (centres undefined) the results were LASV entry inh -2.1%[46.1 µM], FMDV inh -2.8%, Marburg entry inh 0.6%[46.1 µM], Vaccinia mCherry 1.3% and Vaccinia Venus -7.7%.
For COc1cccc(/C=C2\SC(=O)N(CCC(=O)NNC(=O)c3cccc(Cl)c3)C2=O)c1 the results were HCV inh inconclusive, LASV entry inh 1.58µM*, FMDV inh 12.5%, Marburg entry inh -18.5%, Vaccinia mCherry inactive and Vaccinia Venus -7.0%.
Cc1ccccc1-[n+]1c(-c2ccccc2)cc(-c2ccccc2)cc1-c1ccccc1 was read as HCV inh inconclusive, FMDV inh 10µM*, Vaccinia mCherry -2.4% and Vaccinia Venus inconclusive.
For COc1ccc(-c2[nH]c(-c3ccccc3)nc2SCC(=O)Nc2nccs2)cc1 the results were HCV inh 14.1µM*, LASV entry inh -10.1%, FMDV inh -29.6%, Marburg entry inh inconclusive, Vaccinia mCherry inactive and Vaccinia Venus -21.6%.
For COc1ccc(OCC2CN(Cc3ccccc3)S(=O)(=O)CCO2)cc1 (centres undefined) the results were LASV entry inh -0.7%[46.1 µM].
Cn1c(SCCOc2ccccc2F)nc2ccccc2c1=O was read as HCV inh 15.3%, LASV entry inh 2.6%, FMDV inh 39.8µM*, Marburg entry inh 3.55µM*, Vaccinia mCherry -12.0% and Vaccinia Venus -16.1%.
Screening Cc1ccc(-c2c(NC(=O)C(C)C)n(C)c3ccccc3c2=O)cc1 returned HCV inh 3.16µM*, LASV entry inh 2.9%, FMDV inh -8.0%, Marburg entry inh -20.6%, Vaccinia mCherry -7.6% and Vaccinia Venus -5.6%.
Screening CC(NC(=O)CCc1ccccc1)c1cc2c(cc1Cl)OCCO2 (centres undefined) returned HCV inh inconclusive, LASV entry inh -12.2%, FMDV inh -21.0%, Marburg entry inh -23.1%, Vaccinia mCherry -27.1% and Vaccinia Venus -23.3%.
`Cc1ccc(NC(=O)Cn2c(=O)n(Cc3ccco3)c(=N)c3c4c(sc32)COC(C)(C)C4)cc1` gave HCV inh 3.16µM*, LASV entry inh 5.2%, FMDV inh -5.2%, Marburg entry inh 1.6% and Vaccinia Venus -16.4%.
CC1CCCN(c2ccc(C(=O)NCc3cccs3)cn2)C1 (centres undefined) was read as HCV inh inconclusive, LASV entry inh 10.3µM*, Marburg entry inh 11.6%, Vaccinia mCherry -5.2% and Vaccinia Venus -26.2%.
For COc1ccc(/C=N/NC(=O)c2sc(C)nc2C)cc1 the results were HCV inh -11.9%, LASV entry inh inconclusive, FMDV inh 13.9%, Marburg entry inh -12.2%[46.1 µM], Vaccinia mCherry -27.1% and Vaccinia Venus -21.2%.
COCCCN(C(C)=O)c1nc(-c2ccccc2)cs1 was read as HCV inh 12.6µM*, LASV entry inh inconclusive, FMDV inh 9.3% and Marburg entry inh 23.0%.
For COc1ccc(-c2[nH]c(-c3cccc(OC)c3)nc2SCC(=O)Nc2ccc3c(c2)OCO3)cc1 the results were LASV entry inh 7.94µM*, FMDV inh 4.7%, Marburg entry inh -13.6%[46.1 µM], Vaccinia mCherry -12.9% and Vaccinia Venus -8.9%.
COC(=O)C[C@H]1c2cc(C(F)(F)F)ccc2S(=O)(=O)N1C(C)C was read as Vaccinia mCherry inactive and Vaccinia Venus -4.9%.
`CSCCC(NC(=O)COc1ccccc1)C(=O)N(C)Cc1ccc(Cl)cc1Cl` (centres undefined) gave HCV inh inconclusive and FMDV inh 39.0%.
